The supplement of paper PMC11732987, “Enantioselective OTUD7B fragment discovery through chemoproteomics screening and high-throughput optimisation” (Communications Chemistry, 2025)

What was measured:
Test in all cases: log2 ratio of Biotin-Ahx-Ub-VS probe labelling (compound/DMSO); higher = less target engagement, active = hit call of the paper (q ≤ 0.05, log2 ratio ≤ -1)
Conditions in all cases: treatment time: 3 h
[1] = compound: CCC1N(CCc2sccc12)C(=O)CCl
Outline: (§1)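 DUBs in HEK293T lysate were labelled with Biotin-Ahx-Ub-VS (0.5 µM final, 1 h) after a 3 h treatment with compound at 50 or 200 µM or with DMSO, done in triplicate on 495 µg of lysate per sample. NeutrAvidin-enriched proteins were digested with LysC and trypsin and run by diaPASEF LC-MS/MS. Median-normalised label-free quantities gave average base-two log ratios of compound to DMSO by unpaired t-test, restricted to proteins with at least 2 unique peptides.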

[2] = compound: CN1c2ccccc2C(CS1(=O)=O)NC(=O)CCl
Outline: as §1

[3] = compound: Cl.ClCC(=O)N1CCc2ncncc2C1
Outline: as §1

[4] = compound: Cl.Cn1ncc2C(CCCc12)NC(=O)CCl
Outline: as §1

[5] = compound: ClCC(=O)NC1CCOc2ccccc12
Outline: as §1

[6] = compound: ClCC(=O)NC1CCCc2ccccc12
Outline: (§2)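 Average ratios of compound to vehicle were obtained by unpaired t-test. Beforehand, 495 µg samples of HEK293T lysate in buffer with protease inhibitors were treated in triplicate with compound over a concentration series or vehicle for 3 h, then with 0.5 µM final Biotin-Ahx-Ub-VS for 1 h. Labelled deubiquitinases were NeutrAvidin-enriched, digested and quantified label-free by diaPASEF LC-MS/MS in Spectronaut, normalised to the global median. Values are log2 and cover proteins with at least two unique peptides.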

[7] = compound: ClCC(=O)N[C@@H]1CCCc2ccccc12
Outline: as §2

[8] = compound: ClCC(=O)N[C@H]1CCCc2ccccc12
Outline: as §2

[9] = compound: CCC1N(CCc2cc(OC)c(Cl)cc12)C(=O)CCl
Outline: as §1

[10] = compound: CCCC1N(CCc2cc(OC)c(OC)cc12)C(=O)CCl
Outline: as §1

Measured: log2 ratio of Biotin-Ahx-Ub-VS probe labelling

PSMD7 (UniProt P51665)
UniProt P51665, sequence (P51665 whole entry): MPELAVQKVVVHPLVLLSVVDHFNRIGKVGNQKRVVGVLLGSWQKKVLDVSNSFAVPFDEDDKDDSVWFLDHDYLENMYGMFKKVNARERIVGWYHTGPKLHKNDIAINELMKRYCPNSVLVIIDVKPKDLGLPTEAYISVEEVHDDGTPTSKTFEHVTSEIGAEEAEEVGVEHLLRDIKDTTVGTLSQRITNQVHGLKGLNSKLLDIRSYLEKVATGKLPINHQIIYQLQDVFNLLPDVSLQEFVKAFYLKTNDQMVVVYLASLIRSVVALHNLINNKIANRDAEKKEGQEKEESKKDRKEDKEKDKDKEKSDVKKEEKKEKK
inactive: [1]; compound concentration: 50uM 0.0196 | [1]; compound concentration: 200uM -0.639 | [2]; compound concentration: 50uM -1.31 | [2]; compound concentration: 200uM 0.533 | [3]; compound concentration: 50uM -3.61 | [3]; compound concentration: 200uM 0.0399 | [4]; compound concentration: 50uM 0.173 | [4]; compound concentration: 200uM 0.483 | [5]; compound concentration: 50uM 1.07 | [5]; compound concentration: 200uM 1 | [6]; compound concentration: 0.78uM -0.113 | [6]; compound concentration: 1.56uM -0.191 | [6]; compound concentration: 3.13uM -0.247 | [6]; compound concentration: 6.25uM -0.311 | [6]; compound concentration: 12.5uM -0.243 | [6]; compound concentration: 25uM -0.439 | [6]; compound concentration: 50uM -0.166 | [6]; compound concentration: 100uM 0.0296 | [6]; compound concentration: 200uM -0.486 | [7]; compound concentration: 0.78uM -0.113 | [7]; compound concentration: 1.56uM 0.319 | [7]; compound concentration: 3.13uM 0.0163 | [7]; compound concentration: 6.25uM -0.0645 | [7]; compound concentration: 12.5uM 0.0151 | [7]; compound concentration: 25uM 0.0566 | [7]; compound concentration: 50uM -0.252 | [7]; compound concentration: 100uM 0.0397 | [7]; compound concentration: 200uM 0.357 | [8]; compound concentration: 0.78uM 0.0931 | [8]; compound concentration: 1.56uM 0.0292 | [8]; compound concentration: 3.13uM 0.0943 | [8]; compound concentration: 6.25uM -0.111 | [8]; compound concentration: 12.5uM -0.00799 | [8]; compound concentration: 25uM -0.0922 | [8]; compound concentration: 50uM 0.0424 | [8]; compound concentration: 100uM -0.132 | [8]; compound concentration: 200uM -0.169 | [9]; compound concentration: 50uM 0.122 | [9]; compound concentration: 200uM 1.79 | [10]; compound concentration: 50uM 0.742 | [10]; compound concentration: 200uM 0.149

UniProt P51784
UniProt P51784, sequence (P51784 whole entry): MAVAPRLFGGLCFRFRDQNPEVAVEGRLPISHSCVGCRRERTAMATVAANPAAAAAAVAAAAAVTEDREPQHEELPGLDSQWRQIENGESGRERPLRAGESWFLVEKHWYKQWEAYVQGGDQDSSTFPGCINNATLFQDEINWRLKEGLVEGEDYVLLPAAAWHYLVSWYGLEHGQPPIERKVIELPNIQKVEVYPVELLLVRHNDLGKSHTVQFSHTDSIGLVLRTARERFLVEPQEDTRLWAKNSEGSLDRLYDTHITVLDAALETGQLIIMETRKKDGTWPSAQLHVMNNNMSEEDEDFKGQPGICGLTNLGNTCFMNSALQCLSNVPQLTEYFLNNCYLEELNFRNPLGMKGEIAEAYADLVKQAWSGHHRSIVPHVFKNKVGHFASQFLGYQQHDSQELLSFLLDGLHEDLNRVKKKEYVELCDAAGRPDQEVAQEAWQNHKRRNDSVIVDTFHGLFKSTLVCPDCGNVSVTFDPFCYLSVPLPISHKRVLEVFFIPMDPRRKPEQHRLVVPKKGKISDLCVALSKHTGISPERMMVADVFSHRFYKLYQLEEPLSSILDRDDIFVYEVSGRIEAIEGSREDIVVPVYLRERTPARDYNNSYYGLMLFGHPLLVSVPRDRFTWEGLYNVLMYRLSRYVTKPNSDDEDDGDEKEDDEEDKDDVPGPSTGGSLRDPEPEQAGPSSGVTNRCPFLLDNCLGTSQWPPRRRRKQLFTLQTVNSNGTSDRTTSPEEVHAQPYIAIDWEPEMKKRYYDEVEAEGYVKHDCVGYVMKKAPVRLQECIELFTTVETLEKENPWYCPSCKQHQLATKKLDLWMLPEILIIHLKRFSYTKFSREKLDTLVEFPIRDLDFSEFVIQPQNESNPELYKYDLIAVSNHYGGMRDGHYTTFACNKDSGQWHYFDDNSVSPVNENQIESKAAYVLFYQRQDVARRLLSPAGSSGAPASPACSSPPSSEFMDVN
inactive: [1]; compound concentration: 50uM 0.031 | [1]; compound concentration: 200uM -0.194 | [2]; compound concentration: 50uM -0.0381 | [2]; compound concentration: 200uM -0.118 | [3]; compound concentration: 50uM 0.0396 | [3]; compound concentration: 200uM -0.389 | [4]; compound concentration: 50uM 0.218 | [4]; compound concentration: 200uM 0.132 | [5]; compound concentration: 50uM 0.157 | [5]; compound concentration: 200uM -0.115 | [6]; compound concentration: 0.78uM -0.0264 | [6]; compound concentration: 1.56uM -0.0198 | [6]; compound concentration: 3.13uM -0.0986 | [6]; compound concentration: 6.25uM 0.0318 | [6]; compound concentration: 12.5uM -0.0982 | [6]; compound concentration: 25uM -0.201 | [6]; compound concentration: 50uM 0.0391 | [6]; compound concentration: 100uM -0.0818 | [6]; compound concentration: 200uM -0.0885 | [7]; compound concentration: 0.78uM -0.219 | [7]; compound concentration: 1.56uM -0.052 | [7]; compound concentration: 3.13uM -0.00301 | [7]; compound concentration: 6.25uM -0.0872 | [7]; compound concentration: 12.5uM -0.0816 | [7]; compound concentration: 25uM 0.00546 | [7]; compound concentration: 50uM -0.0574 | [7]; compound concentration: 100uM -0.00104 | [7]; compound concentration: 200uM -0.228 | [8]; compound concentration: 0.78uM -0.0931 | [8]; compound concentration: 1.56uM -0.0394 | [8]; compound concentration: 3.13uM -0.0291 | [8]; compound concentration: 6.25uM 0.0533 | [8]; compound concentration: 12.5uM -0.077 | [8]; compound concentration: 25uM -0.127 | [8]; compound concentration: 50uM -0.0252 | [8]; compound concentration: 100uM -0.0157 | [8]; compound concentration: 200uM -0.158 | [9]; compound concentration: 50uM -0.0453 | [9]; compound concentration: 200uM -0.739 | [10]; compound concentration: 50uM -0.482
active: [10]; compound concentration: 200uM -1.44

EIF3F (UniProt O00303)
UniProt O00303, sequence (O00303 whole entry): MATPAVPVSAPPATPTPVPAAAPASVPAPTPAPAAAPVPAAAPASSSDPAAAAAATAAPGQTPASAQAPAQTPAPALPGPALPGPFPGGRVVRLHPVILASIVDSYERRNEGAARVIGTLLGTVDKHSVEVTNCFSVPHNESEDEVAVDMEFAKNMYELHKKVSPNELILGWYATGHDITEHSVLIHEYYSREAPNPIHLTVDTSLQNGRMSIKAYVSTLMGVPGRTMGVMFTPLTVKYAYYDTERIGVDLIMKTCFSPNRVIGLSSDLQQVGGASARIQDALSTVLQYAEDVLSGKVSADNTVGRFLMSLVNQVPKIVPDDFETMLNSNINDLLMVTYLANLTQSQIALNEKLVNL
inactive: [1]; compound concentration: 50uM -0.16 | [1]; compound concentration: 200uM -0.05 | [2]; compound concentration: 50uM -0.111 | [2]; compound concentration: 200uM -0.0123 | [3]; compound concentration: 50uM 0.026 | [3]; compound concentration: 200uM -0.017 | [4]; compound concentration: 50uM -0.0544 | [4]; compound concentration: 200uM -0.232 | [5]; compound concentration: 50uM -0.204 | [5]; compound concentration: 200uM 0.0458 | [6]; compound concentration: 0.78uM -0.0827 | [6]; compound concentration: 1.56uM 0.0402 | [6]; compound concentration: 3.13uM -0.164 | [6]; compound concentration: 6.25uM -0.148 | [6]; compound concentration: 12.5uM 0.141 | [6]; compound concentration: 25uM -0.0954 | [6]; compound concentration: 50uM -0.209 | [6]; compound concentration: 100uM -0.401 | [6]; compound concentration: 200uM -0.0132 | [7]; compound concentration: 0.78uM -0.295 | [7]; compound concentration: 1.56uM 0.0826 | [7]; compound concentration: 3.13uM -0.0906 | [7]; compound concentration: 6.25uM -0.461 | [7]; compound concentration: 12.5uM -0.244 | [7]; compound concentration: 25uM -0.214 | [7]; compound concentration: 50uM -0.034 | [7]; compound concentration: 100uM 0.00457 | [7]; compound concentration: 200uM 0.0644 | [8]; compound concentration: 0.78uM -0.0754 | [8]; compound concentration: 1.56uM -0.0584 | [8]; compound concentration: 3.13uM -0.182 | [8]; compound concentration: 6.25uM 0.0402 | [8]; compound concentration: 12.5uM -0.0792 | [8]; compound concentration: 25uM -0.00315 | [8]; compound concentration: 50uM -0.0696 | [8]; compound concentration: 100uM -0.0985 | [8]; compound concentration: 200uM -0.313 | [9]; compound concentration: 50uM -0.015 | [9]; compound concentration: 200uM -0.16 | [10]; compound concentration: 50uM -0.0996 | [10]; compound concentration: 200uM 0.154

YOD1 (UniProt Q5VVQ6)
UniProt Q5VVQ6, sequence (Q5VVQ6 whole entry): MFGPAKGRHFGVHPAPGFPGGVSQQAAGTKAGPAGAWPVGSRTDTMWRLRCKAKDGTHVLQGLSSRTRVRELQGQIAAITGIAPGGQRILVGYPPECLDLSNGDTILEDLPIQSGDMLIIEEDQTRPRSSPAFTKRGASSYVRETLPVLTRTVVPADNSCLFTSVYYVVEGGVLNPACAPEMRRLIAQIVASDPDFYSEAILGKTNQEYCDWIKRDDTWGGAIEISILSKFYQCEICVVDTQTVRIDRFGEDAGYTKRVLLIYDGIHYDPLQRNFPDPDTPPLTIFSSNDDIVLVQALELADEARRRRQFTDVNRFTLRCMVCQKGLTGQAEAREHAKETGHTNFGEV
inactive: [1]; compound concentration: 50uM -0.141 | [1]; compound concentration: 200uM -0.171 | [2]; compound concentration: 50uM -0.237 | [2]; compound concentration: 200uM -0.218 | [3]; compound concentration: 50uM -0.0162 | [3]; compound concentration: 200uM -0.45 | [4]; compound concentration: 50uM 0.0347 | [4]; compound concentration: 200uM -0.0749 | [5]; compound concentration: 50uM -0.0482 | [5]; compound concentration: 200uM 0.0949 | [6]; compound concentration: 0.78uM -0.286 | [6]; compound concentration: 1.56uM -0.115 | [6]; compound concentration: 3.13uM -0.302 | [6]; compound concentration: 6.25uM -0.266 | [6]; compound concentration: 12.5uM -0.478 | [6]; compound concentration: 25uM -0.333 | [6]; compound concentration: 50uM -0.142 | [6]; compound concentration: 100uM -0.14 | [6]; compound concentration: 200uM -0.258 | [7]; compound concentration: 0.78uM -0.469 | [7]; compound concentration: 1.56uM -0.274 | [7]; compound concentration: 3.13uM -0.434 | [7]; compound concentration: 6.25uM -0.346 | [7]; compound concentration: 12.5uM -0.221 | [7]; compound concentration: 25uM -0.268 | [7]; compound concentration: 50uM -0.264 | [7]; compound concentration: 100uM -0.248 | [7]; compound concentration: 200uM -0.262 | [8]; compound concentration: 0.78uM -0.197 | [8]; compound concentration: 1.56uM -0.309 | [8]; compound concentration: 3.13uM -0.298 | [8]; compound concentration: 6.25uM -0.173 | [8]; compound concentration: 12.5uM -0.186 | [8]; compound concentration: 25uM -0.167 | [8]; compound concentration: 50uM -0.0663 | [8]; compound concentration: 100uM -0.169 | [8]; compound concentration: 200uM -0.282 | [9]; compound concentration: 50uM 0.213 | [9]; compound concentration: 200uM -0.308 | [10]; compound concentration: 50uM -0.12 | [10]; compound concentration: 200uM -0.312
